# Assay outcomes from PubChem BioAssay.
# This is one part of a sample in which hits are shown more often than they occur.
# Dicer inh: inhibitors of Dicer pre-microRNA processing, primary screen, biochemical, cat-ELCCA, chemiluminescence; cat-ELCCA pre-miR-21 Dicer processing; hits give high values; z-score at 25 µM; hit rate 6% among 47,000; Endoribonuclease Dicer (Homo sapiens), Q9UPY3; in the data active means z-score above about 3, passing the limit was not always enough;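 further: plate controls were vehicle for no effect and no enzyme for full effect; higher signal means more uncleaved substrate so more Dicer inhibition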
# Active calls of the source: *.
SMILES,Dicer inh
O=C1c2ccccc2C(=O)N1CNc1ccc(Oc2ccc(Cl)cc2)cc1,5.3
CSc1nn(-c2ccccc2)cc1C(N)=S,-0.12
CCOc1ccc2nc(NC(=O)c3ccc([N+](=O)[O-])o3)sc2c1,1
CCN(CC)C(=S)NC(=S)c1ccc(C)cc1,16*
Cc1cc2c3c(c1)c(OS(=O)(=O)c1cc([N+](=O)[O-])ccc1C)c(-c1ccccc1)c(=O)n3CCC2,-2.9
CCN(CC)C(=O)Cn1cc(C(=O)c2ccco2)c2ccccc21,-0.38
CC1=C(C(=O)OCCc2ccccc2)C(c2ccc3c(c2)OCO3)C2=C(CC(C)(C)CC2=O)N1 (stereo unspecified),1.5
ON(Cc1ccc(Cl)cc1)Cc1ccc(Cl)cc1,3*
COc1ccc(/C=C2/N=C(C)OC2=O)cc1,-0.48
COCCCN1C(=O)C(=O)/C(=C(\O)c2ccc3c(c2)CC(C)O3)C12C(=O)N(C)c1ccccc12 (stereo unspecified),0.99
O=c1oc2c(Cl)cc(NS(=O)(=O)c3ccc(F)cc3)cc2s1,9.7*
CC(C)c1ccc(C(=O)CC2(O)C(=O)N(C)c3ccccc32)cc1 (stereo unspecified),1.7
Oc1ccccc1C1=Nc2ccccc2N=C(C(F)(F)F)C1,2.6
O=c1[nH]c(=O)n(Cc2ccccc2)c2nc[nH]c12,2.6
CN(C)CCCN(Cc1ccc2c(c1)OCO2)C(=O)NC1CCCCC1,4.7*
Cc1cc(Nc2ccccc2)c2ccccc2n1,1.5
Cc1cccc(C)c1N1C(=O)CSCC1=O,-2.4
Cc1nn2c(C(F)(F)F)cc(-c3cccnc3)nc2c1-c1ccc(Cl)cc1,-0.72
CCC(CCC(=O)Nc1ccccn1)C(=O)O (stereo unspecified),-0.39
CSC1=NCCN1S(=O)(=O)c1cc(Cl)c(Cl)cc1Cl,-1.1
COc1ccccc1C(=O)CC1(O)C(=O)N(Cc2ccccc2)c2ccccc21 (stereo unspecified),72
COc1cc(OC)cc(-c2nc(-c3cccc(C)c3)no2)c1,-0.47
CCOC(=O)c1cc(NC(C)=O)ccc1Oc1cncc(Cl)c1,0.19
CCc1n(CC)c2ccccc2[n+]1CC(O)COc1ccccc1OC (stereo unspecified),0.58
Cc1ccc(C)c(-c2nc3ccc(N)cc3[nH]2)c1,3
SMILES,Dicer inh
Cc1cc2c(cc1C)CSC(C)(c1ccccc1)SC2,0.16
CCOC(=O)C(Sc1ncnc2c1sc1nc(C)cc(C)c12)C(C)=O (stereo unspecified),2.2
O=C(COc1ccc(Cl)cc1)Nc1nccs1,-0.38
CC(C)(C)NC(=O)c1cc2nc(-c3ccc(Br)cc3)cc(C(F)(F)F)n2n1,-1.2
O=C1Nc2ccc(Cl)cc2C1(O)c1c[nH]c2ccccc12 (stereo unspecified),0.98
Cc1cc(C)nc(SCC(=O)c2c(C)[nH]c3ccccc23)n1,2.9
O=S(=O)(c1ccc(F)cc1)N1CCC(N2CCCC2)CC1,2.3
CC(Oc1ccccc1-c1ccccc1)c1n[nH]c(=S)n1-c1ccccc1 (stereo unspecified),3.3*
Cc1ccc(/C(O)=C2/C(=O)C(=O)N(c3ccc(O)cc3)C2c2ccccc2)cc1 (stereo unspecified),0.95
CCOC(=O)C1=C(C)NC2=C(C(=O)CC(C)(C)C2)C1c1ccccc1OCC (stereo unspecified),-0.86
COC(=O)c1sc(C(C)(C)C)cc1NS(=O)(=O)c1ccc(OC)cc1,-0.67
CCOc1ccc(C2c3c(oc4ccccc4c3=O)C(=O)N2c2ccccn2)cc1 (stereo unspecified),2.1
Cc1cc(NC(=O)c2ccc(Cl)cc2Cl)n(C(C)(C)C)n1,1.2
Cc1cccc(NC(c2ccncc2)c2ccc3cccnc3c2O)c1 (stereo unspecified),0.59
O=C(O)CCSc1nc2ccccc2[nH]1,-1.6
Cc1nn(C)cc1CNC(=O)c1cnn2c(C(F)(F)F)cc(-c3ccc(Br)cc3)nc12,1.3
Cc1ccc(NC(c2cccnc2)c2ccc3cccnc3c2O)cc1C (stereo unspecified),-0.31
N#C/C(=C1C=C/C(=N\O)C(Br)=C/1)c1ccccc1,-0.66
O=C1/C(=C/c2ccco2)CC/C1=C\c1ccco1,31*
CC(=O)Oc1ccc2oc3c(c2c1)C(=O)CCC3,4.8*
CCOCCCNC(=O)Cn1cnc2c1c(=O)n(C)c(=O)n2C,1.3
O=C(c1cccc2c1-c1ccccc1C2)N1CCOCC1,1.2
COc1ccc2c(c1)c(=O)oc1cc3occ(-c4ccc(F)cc4)c3cc12,1.5
CCNC(=O)Nc1nc2ccccc2s1,4.4*
CSC(=Nc1ccccc1F)N1CCCCC1,4.8*
SMILES,Dicer inh
CC(=O)Nc1nc([N+](=O)[O-])n(-c2ccccc2)n1,0.38
Cc1c2c(=O)n(-c3nc4ccccc4s3)nc-2cc(O)n1CCc1cnc[nH]1,3.6*
COc1cccc(C2C(C#N)=C3N=C(N)c4ccccc4N3C3=C2C(=O)CCC3)c1OC (stereo unspecified),-2.4
CCN1C(=O)N(CC)C2C1NC(=O)N2C (stereo unspecified),0.06
O=C(O)c1ccc2c3c([nH]nc13)-c1ccccc1C2=O,-1.4
Oc1ccccc1C1=NN2C(C1)c1cc(Cl)ccc1OC2c1ccncc1 (stereo unspecified),2.6
